The values that follow come from the supplement of paper PMC10338343.

± gives the standard deviation.

One experiment deals with MILI (PIWIL2) piRISC loaded with L1MC piRNA (26 nt). Briefly: pre-steady-state target cleavage rate (min^-1); guide: L1MC piRNA 5'p-UAACUAAAUACUAUGCAAGCUGUAGG; MIWI and MILI are mouse PIWI proteins and EfPiwi is from a freshwater sponge; tags in brackets are library labels; higher = faster piRNA-guided slicing of the target. To be noted: auxiliary factor: 500 nM mouse GTSF1. In a few lines: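 Using HEPES–potassium acetate buffer at 33 °C, 1 nM active affinity-purified piRISC with a single synthetic guide was mixed with 0.1 nM transcribed, DNA-blocked target RNA library for 0–8 or 0–960 min, with or without 500 nM GTSF1 partner protein. Uncleaved targets were sequenced and normalised to depth and to weakly complementary targets, and three trials were pooled with k3 capped at 0.0001 min^-1. A burst-and-steady-state fit gave the pre-steady-state cleavage rate.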
In the case of UCCUGGAAGUCCUUGCAUAGUAUUUUCAAA, the “pre-steady-state target cleavage rate” value came out at 0.0197 ± 0.0079.
Still for that read-out and setting: in the case of UCCUGGAUGUCGAACGUAUGUAUUUUGUAA it was below 0.0001; in that of UCCUGGAUCAGCUUGCAUAGUAUAUUCAAA, 0.0428 ± 0.01.
On the same count and under the same terms, in the case of UCCUGGAUGUCGUUGCAUAGUAUUUAGAUA it was 0.0436 ± 0.017.
Still for that read-out and setting: in the case of UCCUGGAUCACCUUGCAUAGUUUUUAGUUA it was 0.016 ± 0.0061; in that of UCCUGGAUCACGAUGCAUAGUAUUUUCAAA, 0.0499 ± 0.012; in that of UCCUGGAUGUCCUUCCAUAGUAUUUAGUAA, 0.0112 ± 0.0045.
With UCCUGGAUCAGCUUGCAUAGUAAUUACAAA, the “pre-steady-state target cleavage rate” value came to 0.145 ± 0.04.
The same measure, in the same setting: then UCCUGGAUGUCGAUGCAUAGUAUUUAUUA, with 0.00695 ± 0.0047.
Same read-out and setting: in the case of UCCUGGUACAGCUUGCUUAGAAUUUAGUUA it was 0.181 ± 0.059; in that of UCCUGGUACAGCUUGCAUACUAUUUUGUUA, 0.0288 ± 0.011.
On the same count and under the same terms, then UCCUGCUACACCUUGCAUAGUAUUUACAAA, with 0.144 ± 0.039.
With UCCUCCUACAGCUUGCAUAGAUAUUAGUAA, the “pre-steady-state target cleavage rate” value worked out at 0.015 ± 0.007.
Still for that read-out and setting: then UCCUGGAUCAGCUUGCAUUCUAUUUAGUAA, with 0.0151 ± 0.0057; and UCCUGGAUGUCGUUGCAUAGUAUAAUGUUA, with 0.0201 ± 0.011; and UCCUGGAUCAGCUUGCAUAGUAUAUACAAA, with 0.0964 ± 0.023.
On to UCCUGGAUCAGCUUGCUAUGUAUUUAGAAA, for which the “pre-steady-state target cleavage rate” value came out at 0.00524 ± 0.0033.
Still for that read-out and setting: in the case of UCCUGCUACUCCUUGCAUAGUAUUUAGAAA it was 0.0806 ± 0.019; in that of UCCUGGAUGUCGUUGCUUAGUAUUAAGUUA, 0.03 ± 0.0099.
The same measure, in the same setting: then UCCUGCUACACGAUGCAUAGUAUUUACAAA, with 0.0504 ± 0.02; and UCCUGCUACAGCUUGCAUACUAUUUUCAAA, with 0.0295 ± 0.01; and UCCUGGAUGUGCUUGCAUAGAAUUAAGUUA, with 0.00431 ± 0.003.
Same read-out and setting: in the case of UCCUCCUAGUGCUUGCAUAGUAUUUUCAAA it was 0.0158 ± 0.0057; in that of UCCUGGAUGUGCUUGCAUAGUAUAUUGUUA, 0.0146 ± 0.0062; in that of UCCUGGAUCAGCUUGCAUAGAAUUAAGUUA, 0.0383 ± 0.011.
For the sequence UCCUGGAUGACCUUGCAUAGUUUUUAGUUA, the “pre-steady-state target cleavage rate” value amounted to 0.0191 ± 0.0076.
Still for that read-out and setting: in the case of UCCUGCUACAGCUUGCAUUCUAUUUACAAA it was 0.0141 ± 0.0062.
Still for that read-out and setting: then UCCUGGAUGUGCUUGCAUAGUAAUAAGUUA, with 0.0448 ± 0.016.
The same measure, in the same setting: then “UCCUGGAUGUCGAACCAUAGUAUUUAGUUU [g2:g15:cont:t1U]”, with 0.00385 ± 0.0021.
Regarding UCCUGGAACAGCUUGCAUAGUAUUUUGUAA, the “pre-steady-state target cleavage rate” value came to 0.0402 ± 0.012.
Still for that read-out and setting: then UCCUCCUAGUCCUUGCAUAGUAUUUUCAAA, with 0.0344 ± 0.013.
Same read-out and setting: then UCCUGGAUCAGCAAGCAUAGUAUUUUCAAA, with 0.024 ± 0.0074.
The same measure, in the same setting: in the case of UCCUGGAUGUCCUUGGAUAGUAUUUAGAUA it was 0.129 ± 0.035; in that of UCCUGGAUGUCGAACGAUAGUAUUUUAGUUA, below 0.0001.
As for UCCUGGAUGUCCUUGCAUAGUAUUUUCAAA, the “pre-steady-state target cleavage rate” value was 0.023 ± 0.0094.

Still in this experiment, the particulars now being: auxiliary factor: none (no GTSF1).
UCCUGGAUGUCGAACCAUAGUUUUUAGUAA: the “pre-steady-state target cleavage rate” value is below 0.0001.
On the same count and under the same terms, then “UCCUGGAUGUGCUUGCAUACAUAAAUCAAA [g12:g20:cont:t1A]”, with below 0.0001; and UCCUGGAUGAGCUUGCAUACAUUUUAGUUA, with 0.00358 ± 0.0026.
Take UCCUGGAUGUCGAACGUAAGUAAUAAGUUA: the “pre-steady-state target cleavage rate” value was below 0.0001.
Regarding UCCUGGAUGUCGAACGUUAGUAAUUAGUUA, the “pre-steady-state target cleavage rate” value is below 0.0001.
